This note sets out measurements from publication PMC7819943, “Rice protein-binding microarrays: a tool to detect cis-acting elements near promoter regions in rice”.

Over roughly 68,000 sequences, “fluorescence intensity (a.u.)” has its median near 9,100; the highest 2% begin near 16,000. The sample holds the highest values, similar sequences and a random draw of the others, so the mix is not that of the screen.

The target in this assay is OsWRKY34 (Oryza sativa, UniProt Q0JBA9 1-250). In words: protein-binding microarray (RPBM); PBS, 2% BSA, 51.3 ng/ul salmon testes DNA, 50 uM zinc acetate, 200 nM TF, 25 C, 1 h; high values mean tight binding. The settings on record: protein: recombinant; tags: N-terminal polyhistidine and DsRed monomer fusion (pET32a); label: CyDye5-dUTP incorporated in the synthesized complementary strand; 3' TTTTT single-stranded linker to array surface; dsDNA, one strand shown. Summed up: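 Transcription factors, each fused N-terminally to a polyhistidine tag and DsRed, were expressed in E. coli BL21-CodonPlus and purified on Ni–NTA. A custom Agilent array was made double-stranded by primer extension with Cy5-dUTP and blocked with 2% BSA. It was incubated with 200 nM protein in PBS, 2% BSA, salmon testes DNA and 50 µM zinc acetate at 25 °C for 1 h, then washed. The binding signal is per-feature fluorescence intensity (arbitrary units) read on an Axon 4000B scanner.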
Sequence of OsWRKY34 (Q0JBA9 entry or part of it): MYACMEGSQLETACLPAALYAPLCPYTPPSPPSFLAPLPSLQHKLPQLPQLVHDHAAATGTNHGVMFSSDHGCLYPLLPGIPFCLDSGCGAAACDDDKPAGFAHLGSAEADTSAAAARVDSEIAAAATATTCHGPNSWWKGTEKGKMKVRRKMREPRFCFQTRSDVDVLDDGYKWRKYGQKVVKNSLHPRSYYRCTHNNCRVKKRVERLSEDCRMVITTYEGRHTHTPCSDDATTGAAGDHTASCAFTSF
Take “AACGCTATTTATTTTTTAAACATGTTTGATCGTTCGTCTTCGGAGTCACCTAGTGCAG”: the binding signal was 10200 fluorescence intensity (a.u.).

With “CGCCGGTACGTTTTCCCCGCCGCCGCCTTTCCGGCCGGCCCGGAGTCACCTAGTGCAG”, the binding signal was 8950 fluorescence intensity (a.u.). Turning to “ATGAGTGATTGATTTCTTGTTTATAGGAGTGGGTTGTTCACGGAGTCACCTAGTGCAG”, the binding signal was 11200 fluorescence intensity (a.u.). As for “CGCAATCCACTTTCTCTCGCCAAGTCGTCGTCCATCCGATCGGAGTCACCTAGTGCAG”, the figure is 9020 fluorescence intensity (a.u.); as for “TTTTCAGCGTGTGCATCACATGGTCCGTATCTTTAATACTCGGAGTCACCTAGTGCAG”, 8520 fluorescence intensity (a.u.). In the case of “TCCTGTCGTATGTCTTCACCACCACACAAACAATGCTTCTCGGAGTCACCTAGTGCAG”, the binding signal is 9550 fluorescence intensity (a.u.). As for “ACTCCACTTAGGCTGCATTCGTTCTAGATACATTGAGTTACGGAGTCACCTAGTGCAG”, the figure is 9970 fluorescence intensity (a.u.); as for “GCCTTTGTCGGTCATGTTCCCATCGCTTTAGTTCTTCTCACGGAGTCACCTAGTGCAG”, 15000 fluorescence intensity (a.u.). Consider “GTGATAGAAAAGTTGTGTGTGTATGAAATGTTTGATGCGACGGAGTCACCTAGTGCAG”, for which the binding signal was 8750 fluorescence intensity (a.u.). As for “ATACTGAGAAAGTGCCAAGTTTTTGTCTGCTTCATGTAACCGGAGTCACCTAGTGCAG”, the figure is 8110 fluorescence intensity (a.u.); as for “GACCTCGCCGTCGCCGTCGCCGCCGCCGCCGCCGCCATGGCGGAGTCACCTAGTGCAG”, 9900 fluorescence intensity (a.u.).

Consider “CATTGTTCCTCACAGGATCAGGGGTGGAGAGTGAAGAGAGCGGAGTCACCTAGTGCAG”, for which the binding signal is 8070 fluorescence intensity (a.u.). For the sequence “GTGGTTGATTTGACCTTTTACATTGTACAGATGGTATTGGCGGAGTCACCTAGTGCAG”, the binding signal is 8480 fluorescence intensity (a.u.). Under “CTTCTCCTCTAGTCTGTGGTTGGCTGGCGATGGTGGCTTGCGGAGTCACCTAGTGCAG” stands 8820 fluorescence intensity (a.u.); under “GCGGGCAGTGGGCGCGAGATCTCATCCGAGTGGGTGGGCGCGGAGTCACCTAGTGCAG”, 8060 fluorescence intensity (a.u.); under “CCGCGGGTGGGGAGATTTGACCGGCGTTGACTCCGGGATGCGGAGTCACCTAGTGCAG”, 14300 fluorescence intensity (a.u.).

Take “TGCGGGATGGCTGGTTGGTGTGCGTGTGCTTCGGTGCGTTCGGAGTCACCTAGTGCAG”: the binding signal was 10400 fluorescence intensity (a.u.). Under “AGCGATGGTGGTGGTGGTGGTGGTGGTGGCTGGGTTGCTTCGGAGTCACCTAGTGCAG” stands 28200 fluorescence intensity (a.u.); under “GATCCGCGGCGCGGGTGGGGTTGTGGGGCGGGCGGAGATGCGGAGTCACCTAGTGCAG”, 19200 fluorescence intensity (a.u.). As for “CAGCCATCGCCTCCCCGACTCCCGTCGTTGTCCACCCCGTCGGAGTCACCTAGTGCAG”, the figure is 8260 fluorescence intensity (a.u.).

As for “TGTTCTGCCAGCCAATCCAGATCGCCCTCGTATGCACGCTCGGAGTCACCTAGTGCAG”, the binding signal was 8890 fluorescence intensity (a.u.). As for “TGAACTCCTAATACTGTCCTACCACTTCTACATGTCTTCTCGGAGTCACCTAGTGCAG”, the figure is 11300 fluorescence intensity (a.u.); as for “GCCTGCGCCGATCCCCATCCATTCCGCGAGCGAGCGAGTGCGGAGTCACCTAGTGCAG”, 8160 fluorescence intensity (a.u.).
